From the supplement of paper PMC10811239 come the findings set out here.

Each structure is given as a SMILES string.

Holding throughout (assay): bioluminescence (viable cell) signal fold change after vs before treatment, normalised to DMSO (ratio); higher = more tumour cell growth / less inhibition
Conditions in all cases: 10 µM; treatment time 6 days

Experiment [1] has as its system LEGO organoid PT (PTEN-/-; TP53-/-). The procedure:
(§1)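 Luc2-labelled iPSC-derived glioblastoma-like organoids (LEGOs, genotypes PT = PTEN-/-;TP53-/-, PTCC = plus CDKN2A/B-/-, PTN = plus NF1-/-) were treated with 10 uM drug for 6 days (applied every other day) at 37 C. Bioluminescence imaging was done before treatment and 2 days after the last dose. BLI signals were normalised to the DMSO control on the same day and then to the pre-treatment signal (N=3).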

Experiment [2] deals with LEGO organoid PTCC (PTEN-/-; TP53-/-; CDKN2A-/-; CDKN2B-/-). The procedure:
as §1

The test system of experiment [3] is LEGO organoid PTN (PTEN-/-; TP53-/-; NF1-/-). The procedure: as §1

As for `CC(=O)Nc1ccc(O)cc1` [Acetaminophen], the values for the bioluminescence in experiment [1], in experiment [2] and in experiment [3] were 1.19, 0.686 and 0.918, respectively.
The corresponding values for `NS(=O)(=O)Cc1noc2ccccc12` [Zonisamide] are 0.521, 1.19 and 1.19.
Regarding `CCOc1nc2cccc(C(=O)OC(C)OC(=O)OC3CCCCC3)c2n1Cc1ccc(-c2ccccc2-c2nn[nH]n2)cc1` (centres undefined) [Candesartan Cilexetil], the figures for the bioluminescence in experiment [1], in experiment [2] and in experiment [3] were 1.14, 1.17 and 1.04, respectively.
Regarding `CCCCS(=O)(=O)N[C@@H](Cc1ccc(OCCCCC2CCNCC2)cc1)C(=O)O` [Tirofiban], the bioluminescence in experiment [1] is 0.741; in experiment [2], 1.21; in experiment [3], 0.848.
Take `NC(=O)c1ncn([C@@H]2O[C@H](CO)[C@@H](O)[C@H]2O)n1` [Ribavirin]: the figures for the bioluminescence in experiment [1], in experiment [2] and in experiment [3] were 0.826, 1.89 and 0.822, respectively.
In the same order, the values of `C[C@@H]1O[C@]2(CS1)CN1CCC2CC1.C[C@@H]1O[C@]2(CS1)CN1CCC2CC1.Cl.Cl.O` [Cevimeline hydrochloride hemihydrate] are 0.884, 1.04 and 0.522.
Take `CC(=O)Nc1nnc(S(N)(=O)=O)s1` [Acetazolamide]: the bioluminescence in experiment [2] was 1.7; in experiment [3], 2.04.
In the same order, the values of `CCCC(CCC)C(=O)O` [Valproic Acid] are 0.784 and 0.834.
In the same order, the values of `CC(=O)[C@H]1CC[C@H]2[C@@H]3CCC4=CC(=O)CC[C@]4(C)[C@H]3CC[C@]12C` [Progesterone] are 0.682 and 1.12.
In the same order, the values of `Cc1nc2n(c(=O)c1CCN1CCC(c3noc4cc(F)ccc34)CC1)CCCC2` [Risperidal] are 1.93 and 1.31.
Regarding `Cc1cn(-c2cc(NC(=O)c3ccc(C)c(Nc4nccc(-c5cccnc5)n4)c3)cc(C(F)(F)F)c2)cn1` [Nilotinib], the bioluminescence is 1.4 in experiment [2] and 3.9 in experiment [3].
For `CCC1=C[C@@H]2CN(C1)Cc1c([nH]c3ccccc13)[C@@](C(=O)OC)(c1cc3c(cc1OC)N(C)[C@H]1[C@@](O)(C(=O)OC)[C@H](OC(C)=O)[C@]4(CC)C=CCN5CC[C@]31[C@@H]54)C2.O=C(O)[C@H](O)[C@@H](O)C(=O)O.O=C(O)[C@H](O)[C@@H](O)C(=O)O` [Vinorelbine Tartrate], the bioluminescence in experiment [2] amounted to 1.06; in experiment [3], 0.805.
In the same order, the values of `CCCCCCCCCCC[C@@H](C[C@@H]1OC(=O)[C@H]1CCCCCC)OC(=O)[C@H](CC(C)C)NC=O` [Orlistat] are 0.925 and 1.32.
In the same order, the values of `CC(C)Oc1ccc(-c2nc(-c3cccc4c3CC[C@@H]4NCCO)no2)cc1C#N` [Ozanimod] are 0.828 and 0.741.
With `O=c1cc(O)c(Cl)c[nH]1` [Gimeracil], the figures for the bioluminescence in experiment [2] and in experiment [3] were 0.774 and 1.25, respectively.
In the same order, the values of `CN(C)CCC=C1c2ccccc2COc2ccccc21.Cl` [Doxepin hydrochloride] are 1.05 and 0.742.
In the same order, the values of `COc1ccccc1OCC(O)COC(N)=O` (centres undefined) [Methocarbamol] are 1.84 and 2.82.
The corresponding values for `C[C@@](Cc1ccc(O)c(O)c1)(NN)C(=O)O.O` [Carbidopa Hydrate] are 0.96 and 1.55.
On to `CO/N=C(\C(=O)N[C@@H]1C(=O)N2C(C(=O)[O-])=C(COC(C)=O)CS[C@H]12)c1csc(N)n1.[Na+]` [Cefotaxime sodium], for which the bioluminescence in experiment [2] was 1.45; in experiment [3], 0.707.
As to `Oc1c(I)cc(Cl)c2cccnc12` [Clioquinol], the bioluminescence in experiment [2] stood at 1.47; in experiment [3], 2.47.
The corresponding values for `CCC1(C)CC(=O)NC1=O` (centres undefined) [Ethosuximide] are 0.668 and 0.778.
`COCCOC(=O)C1=C(C)NC(C)=C(C(=O)OC(C)C)C1c1cccc([N+](=O)[O-])c1` (centres undefined) [Nimodipine]: the values for the bioluminescence in experiment [2] and in experiment [3] were 1.61 and 1.19, respectively.
The corresponding values for `CN(C)CCCN1c2ccccc2CCc2ccccc21.Cl` [Imipramine hydrochloride] are 0.82 and 0.961.
In the same order, the values of `Nc1ncnc2c1ncn2[C@@H]1O[C@H](CO)[C@@H](O)[C@H]1O` [Adenosine] are 0.746 and 0.654.
The corresponding values for `CCN(CC)CCNC(=O)c1c(C)[nH]c(/C=C2\C(=O)Nc3ccc(F)cc32)c1C` [Sunitinib] are 0.536 and 0.687.
As to `COc1cc(Nc2ncc(F)c(Nc3ccc4c(n3)N(COP(=O)(O)O)C(=O)C(C)(C)O4)n2)cc(OC)c1OC` [Fostamatinib], the bioluminescence was found to be 0.182 in experiment [2] and 0.0646 in experiment [3].
On to `Cc1ccccc1C(OCCN(C)C)c1ccccc1.O=C(O)CC(O)(CC(=O)O)C(=O)O` (centres undefined) [Orphenadrine Citrate], for which the bioluminescence in experiment [2] was 2.65; in experiment [3] it was 0.98.
On to `NC(=O)OCC(COC(N)=O)c1ccccc1` [Felbamate], for which the figures for the bioluminescence in experiment [2] and in experiment [3] were 3.87 and 0.547, respectively.
The corresponding values for `C[C@H]1[C@H](NC(=O)/C(=N\OC(C)(C)C(=O)O)c2csc(N)n2)C(=O)N1S(=O)(=O)O` [Aztreonam] are 0.795 and 1.4.
